From PubChem BioAssay AID1159580 (chemical genetic matrix, 2015)
Several values for one entry are separate records, joined by “and”; a condition that tells them apart may be missing. Equal entries are not always repeated. Among all 5,500 compounds or so, about 2,000 (36%) were called active. Inconclusive results (about 18%) are left out. No stated cut-off is given here; in the data, active means normalized growth mostly below about 0.91 (no sharp cut-off); inconclusive means no clear call, values can overlap the other calls; inactive means mostly above about 0.92. Some of the results follow.

Test: chemical genetic growth profiling, strain panel (AID 1159580);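 further: tested at 20 µM; growth read once vehicle control cultures reached saturation at 30 °C; 1 = growth at the plate median or of vehicle wells; lower values mean less growth of the strain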
Conditions: S. cerevisiae deletion strains, growth OD

Measured: normalized growth

CC1(C)O[C@@H]2CC3C4CCC5=CC(=O)C=C[C@]5(C)[C@@]4(F)[C@@H](O)C[C@]3(C)[C@]2(C(=O)CO)O1 (some centres not stated)
inactive: locus YAL013W, strain DEP1, active compounds read low 1.02 | locus YAL021C, strain ccr4, active compounds read low 0.99 | locus YAL026C, strain drs2, active compounds read low 1 | locus YAL030W, strain snc1, active compounds read low 0.996 | locus YBL061C, strain skt5, active compounds read low 0.98 | locus YBR009C, strain hhf1, active compounds read low 0.992 | locus YBR021W, strain FUR4, active compounds read low 0.946 | locus YBR023C, strain chs3, active compounds read low 0.993 | locus YBR171W, strain sec66, active compounds read low 1 | locus YBR229C, strain ROT2, active compounds read low 1.01 | locus YBR231C, strain swc5, active compounds read low 0.987 | locus YBR279W, strain paf1, active compounds read low 0.991 | locus YCL011C, strain gbp2, active compounds read low 1.02 | locus YCL016C, strain dcc1, active compounds read low 0.968 | locus YCL029C, strain bik1, active compounds read low 1 | locus YCL061C, strain MRC1, active compounds read low 1.01 | locus YCL069W, strain vba3, active compounds read low 1.01 | locus YCR088W, strain abp1, active compounds read low 1.01 | locus YDL005C, strain med2, active compounds read low 1 | locus YDL035C, strain GPR1, active compounds read low 1.01 | locus YDL040C, strain nat1, active compounds read low 0.988 | locus YDL074C, strain BRE1, active compounds read low 1.12 | locus YDL101C, strain DUN1, active compounds read low 1.01 | locus YDL134C, strain PPH21, active compounds read low 1.01 | locus YDL185W, strain tfp1, active compounds read low 1.01 | locus YDL192W, strain arf1, active compounds read low 1.01 | locus YDR001C, strain nth1, active compounds read low 1 | locus YDR069C, strain doa4, active compounds read low 0.998 | locus YDR101C, strain arx1, active compounds read low 0.992 | locus YDR137W, strain rgp1, active compounds read low 1.01 | locus YDR150W, strain NUM1, active compounds read low 1.02 | locus YDR159W, strain sac3, active compounds read low 0.928 | locus YDR162C, strain NBP2, active compounds read low 1.01 | locus YDR195W, strain ref2 0.954 | locus YDR297W, strain sur2, active compounds read low 0.997 | locus YDR318W, strain mcm21, active compounds read low 0.987 | locus YDR334W, strain swr1, active compounds read low 0.997 | locus YDR335W, strain msn5, active compounds read low 1.02 | locus YDR388W, active compounds read low 0.997 | locus YDR392W, strain spt3, active compounds read low 0.884 | locus YDR502C, strain sam2, active compounds read low 0.999 | locus YEL003W, strain gim4, active compounds read low 0.991 | locus YEL037C, strain rad23, active compounds read low 1.02 | locus YEL061C, strain CIN8 (second series), active compounds read low 1 | locus YEL061C, strain CIN8, active compounds read low 1.01 | locus YER015W, strain faa2, active compounds read low 0.991 | locus YER016W, strain bim1, active compounds read low 0.975 | locus YER110C, active compounds read low 0.998 | locus YER111C, strain swi4, active compounds read low 0.999 | locus YER155C, strain BEM2 (second series), active compounds read low 0.983 | locus YER155C, strain BEM2, active compounds read low 0.966 | locus YER167W, strain BCK2, active compounds read low 1.01 | locus YFR010W, strain ubp6, active compounds read low 1.01 | locus YGL078C, strain dbp3, active compounds read low 1 | locus YGL086W, strain mad1, active compounds read low 0.997 | locus YGL167C, strain pmr1, active compounds read low 0.988 | locus YGL173C, strain kem1, active compounds read low 0.98 | locus YGL227W, strain vid30, active compounds read low 1.01 | locus YGL240W, strain doc1, active compounds read low 0.953 | locus YGL248W, strain PDE1, active compounds read low 1.01 | locus YGL253W, strain hxk2, active compounds read low 1.02 | locus YGR078C, strain PAC10, active compounds read low 1.03 | locus YGR135W, strain pre9, active compounds read low 0.996 | locus YGR229C, strain SMI1, active compounds read low 1.02 | locus YGR252W, strain gcn5, active compounds read low 0.97 | locus YHR013C, strain ard1, active compounds read low 0.956 | locus YHR027C, strain rpn1, active compounds read low 1 | locus YHR030C, strain SLT2, active compounds read low 1.01 and 0.993 | locus YHR079C, strain IRE1 (second series), active compounds read low 0.989 | locus YHR079C, strain IRE1, active compounds read low 0.989 | locus YHR094C, strain hxt1, active compounds read low 0.994 | locus YHR129C, strain ARP1, active compounds read low 1.01 | locus YHR142W, strain chs7, active compounds read low 1.02 | locus YHR200W, strain rpn10, active compounds read low 0.995 | locus YIL066C, strain RNR3, active compounds read low 1.02 | locus YIL073C, strain SPO22, active compounds read low 1.05 | locus YIL125W, strain kgd1, active compounds read low 0.998 | locus YIR030C, strain dcg1, active compounds read low 1.01 | locus YJL092W, strain hpr5, active compounds read low 1 | locus YJL095W, strain BCK1 (second series), active compounds read low 1 | locus YJL095W, strain BCK1, active compounds read low 1.01 and 0.992 | locus YJL115W, strain asf1, active compounds read low 0.993 | locus YJL129C, strain trk1, active compounds read low 1.01 | locus YJL134W, strain LCB3, active compounds read low 1.01 | locus YJL154C, strain vps35, active compounds read low 0.999 | locus YJL164C, strain tpk1, active compounds read low 0.994 | locus YJL166W, strain qcr8, active compounds read low 0.996 | locus YJL168C, strain set2, active compounds read low 0.993 | locus YJL187C, strain SWE1 (second series), active compounds read low 1.02 | locus YJL187C, strain SWE1, active compounds read low 0.976 | locus YJR043C, strain POL32, active compounds read low 0.997 | locus YJR066W, strain TOR1, active compounds read low 0.947
